From PubChem BioAssay AID504362 (National Center for Advancing Translational Sciences (NCATS), 2011) come the findings set out here.

Inconclusive results are not listed. The source made the active and inactive calls. Calls come from the whole dose curve; as a rule, active = well fitted activation curve with a large enough effect; inconclusive = small, poorly fitted or top-dose-only effect; inactive = flat fitted curve, though single readings scatter.

The assay is described as follows: qHTS Assay for Identifying a Potential Treatment of Ataxia-Telangiectasia: SAR for Probe. The conditions noted are these: F2112 A-T fibroblasts, NCS-induced pKAP1 AlphaLISA; series mostly up to 76.9 µM. From the text: NIH Chemical Genomics Center [NCGC] NIH Molecular Libraries Probe Centers Network [MLPCN] MLPCN Grant: MH089030-01 Assay Submitter (PI): Wei Zheng and Yosef Shiloh Ataxia-telangiectasia (A-T) is a devastating and progressive disease for which, there is no cure. Although A-T is a multisystem disease, it is stereotyped characterized by its neurological symptoms such as truncal ataxia, due to cerebellar cortical degeneration of the Purkinje and granule cells. Other symptoms of A-T are telangiectasias (dilated blood vessels), primary immunodeficiency, marked sensitivity to ionizing radiation (IR), chromosomal instability and predisposition to cancer. The underlying genetic cause of A-T is null mutations in the ATM (A-T mutated) gene. ATM is a nuclear serine/threonine kinase that functions as a master regulator of the cellular responses to double strand breaks (DSBs) in the DNA. Upon activation by DSBs, ATM phosphorylates a plethora of downstream targets, including KAP-1 on […]. KAP-1 phosphorylation occurs shortly in response to DSBs and mediates global chromatin relaxation, which facilitates DSB repair. To screen for small molecules that will compensate for the loss of ATM in cells derived from A-T patients, we monitored KAP-1 phosphorylation as a readout for ATM-like activity using an AlphaLISA assay. This set of data is for analogs of the probe molecule in the primary screening assay.
qHTS Assay Protocol: Step,Parameter,Value,Description 1. Cell Plating, 3 ul, 500 cells/well in OPTI-MEM, 1% FBS, 1% Pen/Strep 2. Incubation, 16-24 hr, 37C, 5% CO2, 95% humidity 3. Library compounds, 23 nl, 76.7 - 0.61uM dilution series final concentration 4. Incubation, 60 min, 37C, 5% CO2, 95% humidity 5. Reagent, 1 ul, 1600 ng/ml NCS in PBS + 0.05% BSA + 0.005% Tween 20 6. Incubation, 30 min, 37C, 5% CO2, 95% humidity 7. Reagent, 1 ul, Premixed detection reagents and lysis buffer 8. Reagent, 1 ul, 0.6% Antifoam A 9. Incubation, 6 hr, 25C, 95% humidity 10. Readout, EnVision, EnVision plate reader. AlphaScreen 1536-well protocol Cells were plated using medium-binding white solid-bottom tissue culture treated Kalypsys plates. Multidrop dispense of 3 uL of F2112 (hTERT immortalized A-T patient fibroblast cells). Detection reagent and lysis buffer was 3.75nM Rab-a-pKAP1 antibody bound to 75 ng/ul AlphaScreen SA donor bead, 3.75 nM Biot-M-a-KAP1 antibody bound to AlphaLISA protein A acceptor bead, 0.5x protease inhibitor cocktail and 0.25x PerkinElmer lysis buffer. EnVision protocol for 1536-well AlphaScreen read (30ms excitation, 100ms read), about 10 min/plate.
As for `CC1(C)C=Cc2c(O)cc(O)c(C(=O)/C=C/c3ccccc3)c2O1`, the Potency was 46.3 µM (active).
For `C=CCSc1nc2ccccc2n1C(=O)/C=C/c1ccc(F)cc1`, the Potency was 9.23 µM (active).
`COc1cc(/C=C/C(=O)c2ccccc2)cc(OC)c1OC`: the Potency is 46.3 µM (active).
For the molecule `O=C(/C=C/c1ccccc1)n1cnc2ccccc21`, the Potency entry was “inactive”.
On to `CC(C)=C/C=C/C(=O)c1ccccc1O`, for which the Potency result was “inactive”.
Turning to `CC1(C)C=Cc2ccc(O)c(C(=O)/C=C/c3ccccc3)c2O1`, the Potency was 36.8 µM (active).
Regarding `C=CCSc1nc2ccccc2n1C(=O)/C=C/c1ccc(OC)c(OC)c1`, the Potency is 14.6 µM (active).
The value for `COc1c(C(=O)/C=C/c2ccccc2)ccc2c1C=CC(C)(C)O2` was 36.8 µM (active).
For the molecule `CN1CCN(c2nc(C3=C(c4c[nH]c5ccccc45)C(=O)NC3=O)c3ccccc3n2)CC1`, the Potency result was “inactive”.
In the case of `COc1cc(/C=C/C(=O)n2cnc3ccccc32)cc(OC)c1OC`, the Potency was 13 µM (active).
